Experimental data: PubChem BioAssay
Calls of active or inactive are those of the source. Unless noted, how the calls were made is not given here.

What was measured:
[1] = HepG2 liver cancer cell viability effects, profiling panel, resazurin fluorescence, 24 h, PK04 Diversity Set (AID 1172); settings: higher = more signal; further: test concentration not given here
[2] = basal S. cerevisiae growth modulation, no modifier, primary screen, OD600, strain BY4716, 24 h, basal condition (AID 1173); settings: OD600, 24 h, higher = more signal, called active from +8 up or from −8 down
[3] = MM1S myeloma cell viability, profiling panel, resazurin fluorescence, basal, 24 h, PK04 Diversity Set (AID 1174); settings: higher = more signal, called active from +8 up or from −8 down;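 further: MM1S multiple myeloma cell line; test concentration not given here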
[4] = molecular target: Dihydroorotate dehydrogenase (quinone), mitochondrial (Plasmodium falciparum (isolate 3D7)) (UniProt Q08210); assay: PfDHODH enzyme inhibitors, primary screen, biochemical, C-terminal His tag, absorbance 600 nm (AID 1175); settings: DCIP absorbance 600 nm, higher = more signal, called active from +8 up or from −8 down;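 further: recombinant parasite enzyme with a five histidine tag at its C terminus; test concentration not given here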
Chain of Dihydroorotate dehydrogenase (quinone), mitochondrial (Plasmodium falciparum (isolate 3D7)) (Q08210 whole entry, looked up): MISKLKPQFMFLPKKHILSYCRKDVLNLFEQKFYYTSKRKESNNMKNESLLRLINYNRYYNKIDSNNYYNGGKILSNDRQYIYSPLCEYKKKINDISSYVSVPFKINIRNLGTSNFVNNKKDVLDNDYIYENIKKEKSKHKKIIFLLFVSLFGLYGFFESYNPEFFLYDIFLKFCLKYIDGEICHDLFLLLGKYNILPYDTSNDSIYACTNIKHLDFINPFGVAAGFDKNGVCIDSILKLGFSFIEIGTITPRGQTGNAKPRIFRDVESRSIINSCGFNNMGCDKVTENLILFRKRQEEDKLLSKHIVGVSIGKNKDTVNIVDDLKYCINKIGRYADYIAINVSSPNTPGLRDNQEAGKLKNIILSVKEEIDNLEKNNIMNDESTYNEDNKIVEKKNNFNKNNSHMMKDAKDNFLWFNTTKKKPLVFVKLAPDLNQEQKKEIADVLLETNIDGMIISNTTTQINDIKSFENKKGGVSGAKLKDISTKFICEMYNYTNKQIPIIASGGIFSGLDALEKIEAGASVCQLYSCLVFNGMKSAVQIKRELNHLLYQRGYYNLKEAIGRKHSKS

[5] = P. aeruginosa biofilm formation inhibitors, primary screen, strain PAO1, LB-PBS medium, absorbance 600 nm (AID 1176); further: test concentration not given here; settings: P. aeruginosa PAO1 growth/biofilm, A600, 12 h; higher = more signal
[6] = S. cerevisiae RM11-1a growth modifiers, primary screen, strain RM11-1a, OD600, basal, 24 h (AID 1177); settings: OD600, 24 h, higher = more signal, called active from +8 up or from −8 down;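 further: cultures grown under basal conditions with no added stressor; test concentration not given here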
[7] = E. coli acrAB mutant growth effects, primary screen, E. coli filamentation inducers, strain DRC39, OD650, 24 h (AID 1178); settings: higher = more signal, called active from +8 up or from −8 down;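 further: growth measured as culture turbidity by optical density at 650 nm; test concentration not given here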
[8] = E. coli acrAB mutant growth effects, primary screen, E. coli filamentation inducers, strain DRC39, OD650, 48 h (AID 1179);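 further: screen aims at cell division blockers that make cells filament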; settings: E. coli DRC39 delta-acrAB growth, higher = more signal, called active from +8 up or from −8 down
[9] = RPMI8226 myeloma cell viability, profiling panel, resazurin fluorescence, basal, 24 h, PK04 Diversity Set (AID 1180); settings: higher = more signal;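 further: RPMI8826 multiple myeloma cell line at 5000 cells per well; test concentration not given here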
[10] = molecular target: E3 ubiquitin-protein ligase XIAP (Homo sapiens) (UniProt P98170); assay: XIAP binders, primary screen, biophysical, small-molecule microarray, fluorescence 635 nm (AID 1181); settings: small-molecule microarray binding, higher = more signal;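 further: score merges 667 nm emission and signal to noise over triplicate slides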
Chain of E3 ubiquitin-protein ligase XIAP (Homo sapiens) (P98170 whole entry, looked up): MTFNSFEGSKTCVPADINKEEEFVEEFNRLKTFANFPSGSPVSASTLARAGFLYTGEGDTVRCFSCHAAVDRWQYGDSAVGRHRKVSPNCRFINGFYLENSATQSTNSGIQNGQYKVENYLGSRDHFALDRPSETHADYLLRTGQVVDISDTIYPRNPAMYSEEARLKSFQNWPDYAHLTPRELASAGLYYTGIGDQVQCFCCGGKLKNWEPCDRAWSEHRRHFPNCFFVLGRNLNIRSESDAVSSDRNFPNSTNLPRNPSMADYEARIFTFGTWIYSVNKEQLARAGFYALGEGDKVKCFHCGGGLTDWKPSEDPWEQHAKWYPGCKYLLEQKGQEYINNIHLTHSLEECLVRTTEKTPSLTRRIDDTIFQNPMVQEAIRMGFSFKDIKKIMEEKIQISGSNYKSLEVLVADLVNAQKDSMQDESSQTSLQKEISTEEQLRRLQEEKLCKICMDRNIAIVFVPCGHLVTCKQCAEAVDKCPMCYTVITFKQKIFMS

Structure (SMILES) | z-score [1] | z-score [2] | z-score [3] | composite z-score [4] | z-score [5] | z-score [6] | z-score [7] | z-score [8] | z-score [9] | composite z-score [10]
NC(=O)NCC#Cc1ccc2c(c1)[C@]1(C(=O)N2)[C@H](c2ccc(OCCO)cc2)N2[C@H](c3ccccc3)[C@H](c3ccccc3)OC(=O)[C@H]2[C@@H]1C(=O)N1CCCCCCC1 | 0.314 | 1.64 (inactive) | -0.476 (inactive) | 0.769 (inactive) | 2.03 (inactive) | 2.58 (inactive) | -0.172 (inactive) | -1.96 (inactive) | -0.507 | 0.531
CC(C)NC(=O)[C@@]1(Cc2ccccc2I)c2ccccc2C(=O)N(Cc2ccccc2C(F)(F)F)[C@H]1c1ccc(CO)cc1 | 0.406 | 0.835 (inactive) | 1.09 (inactive) | -0.327 (inactive) | 0.82 (inactive) | -0.272 (inactive) | 0.52 (inactive) | -0.319 (inactive) | 0.508 | -0.206
COC(=O)C(CC#Cc1ccc2c(c1)[C@]1(C(=O)N2)[C@H](c2ccc(O)cc2)N2[C@H](c3ccccc3)[C@H](c3ccccc3)OC(=O)[C@H]2[C@@H]1C(=O)O)C(=O)OC | 0.464 | 0.338 (inactive) | -0.134 (inactive) | -1.59 (inactive) | 0.875 (inactive) | -0.316 (inactive) | -0.0388 (inactive) | -0.286 (inactive) | -0.0316 | -0.374
CC1=C2[C@@H](CCc3ccccc3)OB(O)C[C@@H]2[C@@H]2C(=O)C=CC(=O)[C@@H]2C1 | -0.548 | -17.6 (active) | -1.06 (inactive) | -3.6 (inactive) | 0.589 (inactive) | -0.055 (inactive) | -0.367 (inactive) | -0.0244 (inactive) | -1.13 | 0.0325
COCCOC(=O)N1C(=O)[C@@]2(c3cc(C#CCNC(N)=O)ccc31)[C@H](C(N)=O)[C@H]1C(=O)O[C@H](c3ccccc3)[C@H](c3ccccc3)N1[C@@H]2c1ccc(OCCO)cc1 | -0.195 | 0.713 (inactive) | -0.508 (inactive) | 0.506 (inactive) | 0.995 (inactive) | 1.62 (inactive) | 0.152 (inactive) | -0.0952 (inactive) | -1.09 | -0.188
COC(=O)C(CC#Cc1ccc2c(c1)[C@]1(C(=O)N2)[C@H](C(=O)N2CCc3cc(OC)c(OC)cc3C2)[C@H]2C(=O)O[C@H](c3ccccc3)[C@H](c3ccccc3)N2[C@@H]1c1ccc(O)cc1)C(=O)OC | -0.555 | 1.8 (inactive) | 1.26 (inactive) | -22.8 (active) | 3.04 (inactive) | 3.33 (inactive) | 0.414 (inactive) | 0.356 (inactive) | -0.14 | -0.167
O=C1CSC(c2cccc([N+](=O)[O-])c2)N1c1ccccc1 (stereo not given) | 0.0598 | 0.483 (inactive) | -0.0906 (inactive) | -0.861 (inactive) | 0.199 (inactive) | 0.468 (inactive) | 0.869 (inactive) | 0.869 (inactive) | 0.407 | -0.0056
Cc1ccc(-c2cccc(=O)o2)cc1 | -0.789 | -2.2 (inactive) | 0.123 (inactive) | -0.919 (inactive) | -0.128 (inactive) | -0.333 (inactive) | -0.418 (inactive) | -0.292 (inactive) | -0.442 | -0.0143
COC(=O)[C@@]1(Cc2ccc(F)cc2)[C@H]2c3cc(C(=O)N(C)C)n(Cc4ccc(C)c(F)c4F)c3C[C@H]2CN1C(=O)c1ccccc1 | 0.245 | 0.534 (inactive) | -0.231 (inactive) | 0.059 (inactive) | -0.0298 (inactive) | 0.671 (inactive) | 0.171 (inactive) | 0.265 (inactive) | -0.455 | -0.102
COCC1=C([C@H](O)CCc2ccccc2)[C@H](CO)[C@@H]2C(=O)N(C)C(=O)[C@@H]2C1 | -0.548 | -1.66 (inactive) | 0.244 (inactive) | -0.0291 (inactive) | 0.908 (inactive) | 0.1 (inactive) | 2.16 (inactive) | 1.65 (inactive) | 0.544 | -0.353
C=C(C(=O)CC[C@H](OC(=O)c1cccnc1)c1ccc(OCCO)cc1)C(C)C | -0.688 | -0.303 (inactive) | -2.35 (inactive) | 0.349 (inactive) | 0.273 (inactive) | 0.899 (inactive) | -0.97 (inactive) | -0.899 (inactive) | -2.53 | 0.158
[N-]=[N+]=NCc1ccccc1C[C@]1(C(=O)NCCN2CCOCC2)COC(c2ccc(OCCCO)cc2)=N1 | -0.801 | -1.36 (inactive) | -1.28 (inactive) | 0.456 (inactive) | 0.535 (inactive) | -0.383 (inactive) | 0.786 (inactive) | 0.0653 (inactive) | 0.106 | -0.0125
